Assay results reported in PubChem BioAssay AID434955 (Southern Research Specialized Biocontainment Screening …, 2010).
The campaign covered roughly 330,000 compounds. About 880 (0.27%) were called active. Not shown: some 1% with an inconclusive outcome. No rule for the calls is given here. Only a sample is shown.

Test: beta-lactam sensitization of Mtb H37Rv, H37Rv (AID 434955);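 also: growth measured after seven days incubation then overnight dye step; 0% = bacteria only wells and 100% = bacteria with antibiotic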
Conditions: M. tuberculosis H37Rv growth with meropenem, percent inhibition, at 25 µM
[1] = measured here: primary screen without meropenem

Compound	inhibition (stronger effect = higher value)	inhibition [1]
CSc1ccc(CN2C(=O)NC3(CCCCCC3)C2=O)cc1	19.2% (inactive)	5.94%
CCN(CC)CCNCC(=O)Nc1ccc(Oc2ccccc2)cc1	-3.27% (inactive)	3.64%
COc1ccc(N2CCN(C(=O)CCNC(=O)c3ccc(Br)cc3)CC2)cc1	-10.2% (inactive)	-3.75%
O=C(NCc1ccccc1)C(c1ccco1)N(C(=O)c1csnn1)c1ccccc1F (stereo unspecified)	-3.66% (inactive)	-4.47%
COc1ccccc1CN1CC(C(=O)NCCc2cn[nH]c2)CCC1=O (stereo unspecified)	-1.38% (inactive)	3.44%
CC1=NCCN1S(=O)(=O)c1ccc(Br)c(C)c1	5.04% (inactive)	10.8%
Cn1c(SCC(=O)N2CCOCC2)nnc1-c1ccc(NC(=O)c2ccccc2F)cc1	-1.25% (inactive)	-0.23%
Cc1ccc(S(=O)(=O)N(C)CC(=O)OCC(=O)N2CC(=O)Nc3ccccc32)cc1	-3.86% (inactive)	-0.77%
Cc1csc(Nc2ccc(Cl)cc2)[n+]1-c1ccc(Cl)cc1	5.09% (inactive)	-4.07%
C=CCC(NCc1ccco1)c1ccc(OC)cc1 (stereo unspecified)	-0.53% (inactive)	-3.95%
CCCc1ccc(-c2c(C)sc(NC(=O)c3ccnn3C)c2C#N)cc1	15.9% (inactive)	-4.16%
N#Cc1ccc(OCCN2C(=O)NC3(CCSC3)C2=O)cc1 (stereo unspecified)	-7.2% (inactive)	-8.16%
CN(C)CCn1c2c(c(SCC(=O)Nc3ccccc3C(F)(F)F)nc1=O)CCCC2	-6.06% (inactive)	-5.4%
O=C(NCCc1ccccc1)C1CCC(Cn2c(=O)c3ccccc3n(Cc3cccnc3)c2=O)CC1 (stereo unspecified)	19.4% (inactive)	2.41%
O=S(=O)(NCC1CC1)c1ccc(F)c(Cl)c1	-3.45% (inactive)	1.07%
O=C(Nc1ccccc1Cl)/C(Cl)=C(\Cl)S(=O)c1ccccc1 (stereo unspecified)	100% (inactive)	100%
O=C(Oc1c(-c2ccco2)oc2ccccc2c1=O)c1cccnc1	92.5% (inactive)	91.2%
Cc1ccc(OCC(=O)Oc2ccccc2[N+](=O)[O-])cc1	-3.48% (inactive)	-11.4%
O=C1NC2(CCCCC2)N=C1c1ccccc1	-10.1% (inactive)	-2.99%
Cc1cc(NC(=O)c2ccccc2C)no1	-1.93% (inactive)	3.81%
Cc1n[nH]c(=O)c2c(NC(=O)CSc3cc(Cl)ccc3Cl)oc(C)c12	-5.41% (inactive)	-1.99%
CC(C)C(=O)Nc1nnc(SCC(=O)N2C(C)CCCC2C)s1 (stereo unspecified)	0.21% (inactive)	10.7%
Cc1ccc2c(c1)-c1c(ssc1=S)C(C)(C)N2C(=O)CN1C(=O)c2ccccc2C1=O	-4.41% (inactive)	-1.91%
